# Screens deposited in PubChem by National Center for Advancing Translational Sciences (NCATS).
# This is a sample that favours compounds with a hit; in the whole collection about 10% have one here.
# JMJD2A Tudor inh: JMJD2A Tudor domain (human) inhibition. 390,000 compounds, 4.4% hits. AID 504339. O75164. Potency, µM (titrated, usually from 114 µM), without a hit: at the highest dose activity change, negative = inhibition, actives largely listed as inhibitors. AlphaScreen JMJD2A-Tudor / H3K4me3 peptide binding; note: potency is the fitted concentration of half-maximal effect; % is set by controls: 0 for no effect and ±100 for the full control effect; nearly all actives have a fitted effect of over 50% in size
# BAZ2B inh: blocks human BAZ2B | AID 504333 | AlphaScreen BAZ2B-H3K14Ac peptide displacement | 360,000 compounds, 4.4% hits | Potency, µM (highest dose often 114 µM), for inactives: at the top dose activity change, negative = inhibition, usual class: inhibitors | Q9UIF8; note: potency is the fitted concentration of half-maximal effect; % is set by controls: 0 for no effect and ±100 for the full control effect; nearly all actives have a fitted effect of over 60% in size
#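 Multi-concentration screen (max 110 uM) measuring displacement of acetylated histone H3 peptide from BAZ2B by AlphaScreen, using 50 nM protein, 50 nM peptide and 10 ug/mL streptavidin donor plus Ni-chelate acceptor beads.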
# Six1-Eya2 inh: Six1/Eya2 interaction inhibition | Q15475+O00167 | AlphaScreen GST-Six1/His-Eya2 binding, biochemical; stronger effect = lower value | activity change, % (concentration not given with the values) | 360,000 compounds, 0.56% hits | AID 651725; in the data active = activity change below about -65%; inconclusive = mostly about -30% to -63%; note: % is set by controls: 0 for no effect and ±100 for the full control effect
#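 AlphaScreen with GST-Six1 and His-Eya2 (5X mix: 250 nM and 500 nM), glutathione donor and nickel acceptor beads; buffer 50 mM Tris pH 8.0, 300 mM NaCl, 1 mM TCEP; 1 h at 37 C in the dark.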
# HP1b binding inh: HP1-beta chromodomain-methylated histone interaction inhibition. 390,000 compounds, 0.56% hits. AlphaScreen HP1-beta / biotin-H3K9me3 peptide binding. Potency, µM (highest dose often 114 µM), without a hit: at the top dose activity change, negative = inhibition, usual class: inhibitors. P83916. AID 540317; note: potency is the fitted concentration of half-maximal effect; nearly all actives have a fitted effect of over 70% in size
# Target sequence (P83916 whole entry, looked up): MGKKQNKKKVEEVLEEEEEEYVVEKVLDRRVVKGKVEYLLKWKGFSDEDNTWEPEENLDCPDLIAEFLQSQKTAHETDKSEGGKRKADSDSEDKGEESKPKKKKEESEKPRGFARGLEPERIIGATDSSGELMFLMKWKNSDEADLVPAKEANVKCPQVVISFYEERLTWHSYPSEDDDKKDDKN
#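 AlphaScreen: HP1-beta (50 nM) preformed 30 min with biotin-H3(1-18)K9me3 peptide (50 nM) in PBS pH 7.4, 0.01% Tween-20. Compound added for 30 min at RT, then streptavidin donor/nickel chelate acceptor beads (10 ug/mL) for 30 min.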
# G9a inh: inhibitors of human histone lysine methyltransferase G9a; G9a H3K9 monomethylation, AlphaScreen, 2 h; Potency, µM (top dose mostly 102 µM), without a hit: top-dose activity, negative = inhibition, most hits filed as inhibitors; 350,000 compounds, 8.8% hits; AID 504332; note: potency is the fitted concentration of half-maximal effect; % is set by controls: 0 for no effect and ±100 for the full control effect; nearly all actives have a fitted effect of over 75% in size
# Target sequence (Q96KQ7 913-1193 limits assumed): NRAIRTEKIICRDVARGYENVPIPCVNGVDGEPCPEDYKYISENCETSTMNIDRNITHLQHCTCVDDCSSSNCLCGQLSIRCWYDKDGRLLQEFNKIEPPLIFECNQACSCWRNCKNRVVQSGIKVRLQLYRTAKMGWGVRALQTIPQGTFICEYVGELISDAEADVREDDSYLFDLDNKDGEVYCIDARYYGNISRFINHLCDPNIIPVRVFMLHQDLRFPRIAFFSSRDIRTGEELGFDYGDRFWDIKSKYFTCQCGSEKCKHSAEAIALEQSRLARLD
#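 Readings reflect AlphaScreen signal from monomethyl-H3K9 antibody detection. HMT at 20 nM; substrate b-H3K9 500 nM; cofactor SAM 20 uM; 2 h RT reaction; compounds tested as titrations in qHTS with 15 min preincubation.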
# CtBP-E1A inh: inhibitors of CtBP/E1A interaction; AlphaScreen GST-E1A/His-CtBP binding, 1536-well; stronger effect = lower value; 340,000 compounds, 0.49% hits; activity change, % (test concentration not listed); in the data active = activity change below about -65%; inconclusive = mostly about -30% to -63%; note: % is set by controls: 0 for no effect and ±100 for the full control effect
#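 Homogeneous bead-based format: GST-tagged E1A captured on glutathione donor beads, His-tagged CtBP on nickel acceptor beads; compounds precede bead addition by 2 h at 37 °C.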
# * marks the source's active call; other numbers are inactive results; ? = inconclusive; . = no result given; [ ] = remark or other dose. Unless noted, calls come from the whole dose curve; as a rule, active = well fitted inhibition curve with a large enough effect; inconclusive = small, poorly fitted or top-dose-only effect; inactive = no such curve, though single readings can be large or run the other way.
SMILES,JMJD2A Tudor inh,BAZ2B inh,Six1-Eya2 inh,HP1b binding inh,G9a inh,CtBP-E1A inh
COc1ccccc1N=C1SCC(=O)N1c1ccccc1OC,-12%,-3%,9,?,28µM*,8
C[C@H](CO)N1C[C@H](C)[C@@H](CN(C)C(=O)Nc2ccccc2)Oc2ccc(NC(=O)Nc3ccc4c(c3)OCO4)cc2C1=O,-43%,.,?,5%,.,-65*
CCC(Sc1nc2ccccc2o1)C(=O)O (stereo not drawn),-10%,4%,4,34%,?,7
Cc1ccc(Cc2nc3ccccc3nc2SCC(=O)N2CCCc3ccccc32)cc1,-18%,4%,.,25%[57 µM],15%[59 µM],.
C=CCOc1ccc(C2C(C(=O)c3ccc(C)o3)=C(O)C(=O)N2Cc2cccnc2)cc1 (stereo not drawn),?,-9%,0,5%,40µM*,-11
COc1ccc(C(=O)CSC2=NS(=O)(=O)c3cc(Cl)ccc3N2)cc1,-12%,9%,6,25%,56µM*,3
O=C(Nc1ccccc1)c1ccc(CN2CCC(Cc3ccccc3)CC2)cc1,4%,.,-1,43%,.,-1
COc1ccc(-c2csc(NC(=O)CN3C(=O)NC4(CCCC4)C3=O)n2)c(OC)c1,-30%,-4%,-2,0%,50µM*,-7
Cc1ccc(S(=O)(=O)c2nnn(CC(=O)Nc3ccccc3C)c2N)cc1C,-16%,-17%,.,19%,-1%[59 µM],.
O=C(CNC(=O)c1ccc([N+](=O)[O-])cc1)OC(C(=O)Nc1cc(C(F)(F)F)ccc1Cl)c1ccccc1 (stereo not drawn),-22%,.,.,.,.,.
O=C(NCc1ccco1)Nc1ccc(OC(F)(F)F)cc1,-11%,-19%,1,28%,-2%,.
Fc1ccccc1-c1nc(N2CCN(c3cccc(Cl)c3)CC2)c2ccccc2n1,6%,3%,.,43%,5%[59 µM],.
CCOc1cc2nc(-c3ccc(OC)c(OC)c3)nc(N3CCOCC3)c2cc1OC,-26%,56µM*,-19,8%,-7%[2.33 µM],-18
COc1ccc(-c2nc3n(n2)C(c2ccccc2F)C(C(=O)Nc2cccnc2)=C(C)N3)cc1OC (stereo not drawn),-10%,-15%,.,32%,7%[59 µM],.
CCN(CC)S(=O)(=O)c1cc(NC(=O)c2ccccc2OCc2c(C)noc2C)ccc1C,89µM*,.,-4,26%,.,4
Cc1ccc(-c2nn(-c3ccccc3)cc2/C=C/C(=O)O)o1,-24%,?,-1,36%,28µM*,.
COc1cccc(CN(C)C(=O)CNC(=O)c2ccc(-c3ccccc3)cc2)c1OC,-21%,0%,-3,0%,45µM*,2
CC(=NNC(=S)Nc1cccc(Cl)c1)c1ccccn1,25µM*,.,-91*,?,.,-96*
CCOC(=O)CC(NC(=O)c1cc2cccc(OC)c2oc1=O)c1cccc([N+](=O)[O-])c1 (stereo not drawn),?,2%,0,-7%,32µM*,0
O=C(C1CCC(Cn2c(=O)c3sccc3n(Cc3ccc(F)cc3)c2=O)CC1)N1CCOCC1 (stereo not drawn),-13%,-11%,.,34%,-3%[59 µM],.
CC(Sc1nc(=O)cc(N)n1CCc1ccccc1)C(=O)Nc1ccc(Cl)cc1 (stereo not drawn),-16%,-19%,.,50%,4%[59 µM],.
O=[N+]([O-])c1ccccc1/C=N/n1c(-c2ccccc2)n[nH]c1=S,8.9µM*,?,-6,-28%,.,-8
Cc1ccc(Cl)cc1Nc1nc(-c2sc(NC(=O)c3ccco3)nc2C)cs1,?,?,-4,23%,?,-6
Cn1c(SCC(=O)NCCc2ccccc2)nnc1-c1ccncc1,-22%[57.1 µM],.,5,52%,?,7
Cc1cccc(/C=N/NC(=O)c2ccc3c(c2)OCCO3)c1O,.,20µM*,.,.,37%,.
SMILES,JMJD2A Tudor inh,BAZ2B inh,Six1-Eya2 inh,HP1b binding inh,G9a inh,CtBP-E1A inh
COc1cccc(N2CCN(C(=O)CCS(=O)(=O)c3ccc4c(c3)CC(=O)N4C)CC2)c1,-18%,-8%,.,47%,5%[59 µM],.
C=CC(C)(C)c1c2occc2c(O)c2ccc(=O)oc12,-27%,.,-5,8%,.,0
COc1ccc(-c2onc(C)c2C)cc1S(=O)(=O)NCC1CCN(Cc2cc(C)ccc2C)CC1,?,?,.,-1%,-33%[59 µM],.
COc1cc(C(CC(=O)NCc2ccccc2Cl)N2Cc3ccccc3C2=O)cc(OC)c1OC (stereo not drawn),-13%,-12%,.,32%,-10%[59 µM],.
Clc1ccc(CSc2ncccn2)cc1,61%,38%,20,66%,32%[59 µM],14
O=C(NC(=S)NNC(=O)c1ccccc1F)c1cccnc1,16µM*,5%,-18,-15%,8.9µM*,-15
CC(C)C(=O)NC(c1ccc(Cl)cc1Cl)c1ccc2cccnc2c1O (stereo not drawn),-14%,?,-14,34%,44%[0.501 µM],.
O=C(N/N=C/c1cccc(O)c1)c1ccc2c(c1)OCCO2,-11%,-4%,2,35%,17%,.
Fc1ccc(Nc2nc(N/N=C/c3ccco3)nc(N3CCCCC3)n2)cc1,?,?,-14,-9%,40µM*,.
COc1cc2ccc(=O)oc2c(O)c1OCC=C(C)C,?,-33%,-2,-11%,11µM*,-6
O=C(NCCc1csc(-c2cccnc2)n1)c1cccc(C(F)(F)F)c1,1%,-7%,.,5%[57 µM],3%[59 µM],.
Cc1cc(C)cc(N=c2c([N+](=O)[O-])nn(-c3cccc(Cl)c3)n2O)c1,?,?,?,-33%,40µM*,?
Cc1ccc(S(=O)(=O)c2nc(-c3ccco3)oc2SC(C)c2ccccc2)cc1 (stereo not drawn),-19%,-20%,.,20%,?,.
FC(F)(F)c1n[nH]c(=S)n1/N=C/c1ccco1,?,-8%,3,28%,3.5µM*,5
CC(CNC(=O)C1CCN(C(=O)c2cc3sccc3n2C)CC1)c1ccccc1 (stereo not drawn),-5%,-17%,.,14%,-8%[59 µM],.
O=C(Nc1ccc(S(=O)(=O)N2CCCC2)cc1)c1ccc(OCC2CCCO2)cc1 (stereo not drawn),-10%,-17%,4,22%,-13%,7
O=C(Nc1nnc(S(=O)(=O)N2CCc3ccccc32)s1)c1cccc(Cl)c1,-20%,?,.,6%,-40%[59 µM],.
C#CCOCCOCCOCCNc1nc(N2CCN(C(=O)[C@H]([C@@H](C)CC)n3cc([C@@H](N)CO)nn3)CC2)nc(N2CCN(C(=O)[C@H]([C@@H](C)CC)n3cc([C@@H](N)CC(C)C)nn3)CC2)n1,50µM*,50µM*,-15,29%,-29%[12.7 µM],-11
CCn1c2c(c(=O)n3ncc(C(=O)Nc4ccc(OC(F)(F)F)cc4)c13)CN(Cc1ccc(OC)cc1)CC2,-11%,-5%,.,22%[57 µM],13µM*,.
Cc1ccc(-n2ncc3c(N4CCCCC4)ncnc32)cc1Cl,6%,12%,.,75%,10%[59 µM],.
CC(C)C(NC(=O)C(CC(=O)O)NC(=O)C(CCCCN)NC(=O)C(N)CCCN=C(N)N)C(=O)NC(Cc1ccc(O)cc1)C(=O)O (stereo not drawn),.,.,.,.,10%[12.7 µM],.
CN(CC(=O)Nc1ccc(N2CCOCC2)cc1)C(=O)c1cc(F)c(F)cc1Cl,-19%,-2%,1,-17%,8%[0.501 µM],6
